According to PubChem BioAssay AID504834 (National Center for Advancing Translational Sciences (NCATS), 2011):
Where “and” joins values, the source holds several entries; their conditions need not be identical. Identical values can stand only once. The campaign covered roughly 320,000 compounds. About 22,000 (6.9%) were called active. Roughly 27% stayed inconclusive and do not appear here. Calls come from the whole dose curve; as a rule, active = well fitted inhibition curve with a large enough effect; inconclusive = small, poorly fitted or top-dose-only effect, or another doubt; inactive = no such curve, though single readings can be large or run the other way. The list comes from a sample in which actives are over-represented; it also holds similar structures and randomly drawn compounds. Some structures have more than one record in an assay (separate samples or runs), and their calls can disagree.

Experiment: Primary qHTS for delayed death inhibitors of the malarial parasite plastid, 96 hour incubation
Settings: P. falciparum luciferase reporter growth; series mostly up to 28.7 µM; activity change, negative = inhibition: at the top concentration
In short: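 Two parasite generations (96 h, 37 C, 5% CO2) of compound exposure in infected erythrocytes (0.05% parasitemia, 2% hematocrit). Luciferase-reporter P. falciparum; decreased luminescence indicates inhibited growth, aimed at apicoplast-acting delayed death.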
% is set by controls: 0 for no effect and ±100 for the full control effect; potency is the fitted concentration of half-maximal effect.

SMILES	activity change, negative = inhibition	Potency
COc1ccccc1OCC(=O)OCc1cc(-c2ccco2)on1	30.4% (inactive)	–
Cc1cc(C)cc(N(CC(=O)NCC2CCCO2)S(=O)(=O)c2c(C)noc2C)c1 (stereo unspecified)	-10.5% (inactive)	–
CCCCN(CCCC)CCNC(=O)CN1C(=O)COc2ccc(S(=O)(=O)N3CCOCC3)cc21	-0.253% (inactive)	–
CCn1c(SCC(=O)NC2CC2)nnc1-c1ccncc1	30.7% (inactive)	–
COc1ccc(C(C(=O)NC2CCCCC2)N(C(=O)CCl)c2ccccc2Cl)cc1 (stereo unspecified)	–	0.294 µM (active)
O=C(Nc1ccccc1C(=O)N1CCCCC1)c1ccco1	32.1% (inactive)	–
CC1CCCC(C)N1C(=O)COC(=O)COc1ccccc1C#N (stereo unspecified)	-0.308% (inactive)	–
Cc1sc2ncn(CC(=O)NCCN(C)C)c(=O)c2c1S(=O)(=O)N1CCC(C)CC1	8.01% (inactive)	–
Cc1cccc(N(C(=O)Cn2nnc(-c3ccc(C)o3)n2)C(C(=O)NC2CCCC2)c2ccncc2)c1 (stereo unspecified)	-5.05% (inactive)	–
COc1ccc(N(CC(=O)NCCSCc2cccc(Cl)c2)S(C)(=O)=O)cc1	42.4% (inactive)	–
CSCC[C@H](NC(=O)N1CCn2c1nc1ccccc12)C(=O)NC1CCCCC1	-11.6% (inactive)	–
CCOc1ccc(OCC)c(NC(=O)C2CCN(S(=O)(=O)c3c(C)noc3C)CC2)c1	-12.7% (inactive)	–
COc1cccc(C(=O)NNC(=O)c2ccccc2Br)c1	7.37% (inactive)	–
COc1ccccc1-n1ccnc(SCC(=O)NC2CCCCC2)c1=O	-12.4% (inactive)	–
Cc1cc(-c2nnc(SCC(=O)Nc3ccc(S(N)(=O)=O)cc3)n2N)n[nH]1	-27.2% (inactive)	–
Cc1noc(C)c1C(=O)N1CCOCC1	42.2% (inactive)	–
CCN(CC)C(=O)N1CCN(C(=O)c2ccc(C)cn2)CC1	–	11.7 µM (active)
CCOC(=O)N1CCC(C(N)=O)CC1	-38.4% (inactive)	–
O=C(COC(=O)c1cnccn1)Nc1ccc(Cl)cc1C(F)(F)F	5.52% (inactive)	–
CN(CC(=O)NC(=O)Nc1ccccc1F)Cc1ccccc1	109% (inactive)	–
COc1ccc(N(C)C(=O)C2CCN(S(=O)(=O)c3cccc4nsnc34)CC2)cc1	43.7% (inactive)	–
c1ccc(C2CNCc3c2ccc2ccccc32)cc1 (stereo unspecified)	–	9.28 µM (active)

SMILES	activity change, negative = inhibition	Potency
O=[N+]([O-])c1cccc(S(=O)(=O)N2CCCCCC2)c1	10.5% (inactive)	–
O=CN1CCN(C(=O)c2ccc(Br)o2)CC1	-8.76% (inactive)	–
CN1C/C(=C/c2cccs2)C(=O)/C(=C\c2cccs2)C1	-17.4% (inactive)	–
CCOc1ccc(CN(C)C(=O)c2ccc(=O)[nH]c2)cc1	-5.36% (inactive)	–
Cc1cc(NC(=O)CCS(=O)(=O)c2ccc(F)cc2)no1	17.5% (inactive)	–
NCC(O)c1ccc(O)cc1 (stereo unspecified)	–	inactive and 4.26 µM (active)
Cc1ccc(-c2cn(S(=O)(=O)c3cccc([N+](=O)[O-])c3)nc2N)cc1	–	6.57 µM (active)
COc1ccc(C)cc1N(C(=O)Cn1nnc(-c2ccc(C)o2)n1)C(C(=O)NC1CCCC1)c1ccncc1 (stereo unspecified)	–	8.28 µM (active)
O=C(c1ccc2c(c1)OCCO2)C1CCN(S(=O)(=O)c2cccc(F)c2)CC1	-2.68% (inactive)	–
CC(=O)c1ccccc1NC(=O)C1CC(=O)N(c2ccc3c(c2)OCCO3)C1 (stereo unspecified)	-15.7% (inactive)	–
O=C(c1ccco1)N1CCN(Cc2cccc(C(F)(F)F)c2)CC1	13.8% (inactive)	–
CCn1cc(C(=O)N2CC(C)CC(C)C2)c(=O)c2cc(S(=O)(=O)N3CCCC3)ccc21 (stereo unspecified)	-6.11% (inactive)	–
FC(F)(F)c1cccc(Cc2noc(CN3CCC(N4CCCCC4)CC3)n2)c1	11.2% (inactive)	–
COCCNC(=O)COc1ccc(C)c(C)c1	24.7% (inactive)	–
CCc1ccc(NC(=O)Cn2nc(C)c([N+](=O)[O-])c2C)cc1	11.4% (inactive)	–
CNC(=O)c1sc(NCc2ccccc2OC)nc1C	8.94% (inactive)	–
Cc1ccc2c(=O)cc(C(=O)NCCc3ccc(S(N)(=O)=O)cc3)oc2c1C	22.4% (inactive)	–
Cc1c(Cl)cccc1NC(=O)[C@@]1(CC(=O)O)CC(/C=C/c2ccccc2)=NO1	12.7% (inactive)	–
CCOC(=O)COc1ccc([N+](=O)[O-])cc1	–	0.415 µM (active)
Nc1c(Cl)cc(S(N)(=O)=O)cc1S(N)(=O)=O	38.3% (inactive)	–
Cc1ccc(OCC(=O)Nc2ccccc2C(=O)NC2CC2)cc1C	3.06% (inactive)	–
O=C(O)C1C2C=CC(C2)C1C(=O)NCc1ccccc1 (stereo unspecified)	72.4% (inactive)	–

SMILES	activity change, negative = inhibition	Potency
CCOc1cc(C(=O)N2CCc3cc(OC)c(OC)cc3C2)ccc1OC(F)F	–	5.86 µM (active)
Cc1cc(NS(=O)(=O)c2ccccc2)no1	42.6% (inactive)	–
COc1ccc(C(=O)NNS(=O)(=O)c2ccc(C)cc2)cc1	14.6% (inactive)	–
Cc1[nH]c2ccc(C(=O)N3CCN(C)CC3)cc2c1C	71.1% (inactive)	–
CC(=O)c1cccc(NC(=S)N2CCCC2)c1	37.1% (inactive)	–
C=CCNC(=O)c1ccc2c3n(nc2c1)-c1ccc(C)cc1CO3	64.3% (inactive)	–
NC1=NC[C@@H](Cc2ccc(O)cc2)N1CC1CCCCC1	–	2.33 µM (active)
COc1ccc(OCc2cccc(C(=O)N3CCCC3)c2)cc1	34.8% (inactive)	–
CC1CC(C)CN(c2ccc(S(=O)(=O)N3CCOCC3)cc2)C1 (stereo unspecified)	0% (inactive)	–
CCCCOC(=O)Nc1sc2nc(C)cc(C)c2c1-n1cccc1	37.7% (inactive)	–
O=C(c1ccccc1-c1ccccc1)N1CCOCC1	31% (inactive)	–
Cc1cc(OCC(=O)N2CCN(c3ncccn3)CC2)ccc1Cl	35.5% (inactive)	–
COc1ccccc1C(=O)NC(=O)COC(=O)C1CC1	24.6% (inactive)	–
Cc1cc(C)c2c(-n3cccc3)c(C(=O)NNS(=O)(=O)c3ccc(F)cc3)sc2n1	50.7% (inactive)	–
Cc1cccc(N2CCN(C(=O)COCc3cc(-c4ccc5c(c4)OCO5)on3)CC2)c1C	63.5% (inactive)	–
COc1ccc(NC(=O)CCCC2CCCCC2)c(OC)c1	108% (inactive)	–
O=[N+]([O-])c1cccc(S(=O)(=O)NCc2ccccn2)c1	15.5% (inactive)	–
COc1ccc(NS(=O)(=O)c2cccc3nsnc23)cc1Cl	-14.6% (inactive)	–
Cc1nn(CC(=O)Nc2ccc(F)cc2)c(=O)c2ccccc12	19.5% (inactive)	–
O=C(c1ccc(Oc2ccc(Cl)cc2)c([N+](=O)[O-])c1)N1CCCC1	-13.7% (inactive)	–
COc1ccc(C(CNC(=O)COc2ccc([N+](=O)[O-])cc2)N2CCCCC2)cc1 (stereo unspecified)	-21.8% (inactive)	–
COCc1ccc(C(=O)NC2CC(C)(C)Cc3c2cnn3-c2ccc(C)cc2)o1 (stereo unspecified)	-8.09% (inactive)	–

SMILES	activity change, negative = inhibition	Potency
C=CCc1cccc(/C=N/NC(=O)COc2ccc(-n3cnnn3)cc2)c1O	-7.84% (inactive)	–
Cc1ccc(C23CC4CC(CC(C(=O)NCC(=O)O)(C4)C2)C3)cc1	-2.65% (inactive)	–
CCc1cccc(CC)c1NC(=S)Nc1ccc2cn[nH]c2c1	31.3% (inactive)	–
Cc1nn(Cc2ccccc2)c(C)c1C(=O)NCCCN1CCCC1=O	7.34% (inactive)	–
CN(CC(=O)O)S(=O)(=O)c1ccc2oc3ccccc3c2c1	0.237% (inactive)	–
O=C(Nc1ccc(F)cc1)c1ccc(S(=O)(=O)NCc2cccnc2)cc1	6.72% (inactive)	–
O=C(CCN1C(=O)[C@@H]2Cc3ccccc3CN2C1=O)NCc1ccccc1	-23.2% (inactive)	–
CCn1c(=O)c(=O)n(CC)c2cc(S(=O)(=O)N3CCc4ccccc43)ccc21	–	13.1 µM (active)
CCC(CC)COC(=O)C1=C(C)NC(=O)NC1c1ccc([N+](=O)[O-])cc1 (stereo unspecified)	–	4.65 µM (active)
CCOC(=O)N1CCN(Cc2nc(Cc3cccc(C(F)(F)F)c3)no2)CC1	–	9.28 µM (active)
CCCCN(CC(=O)Nc1cccc(S(=O)(=O)N2CCCC2)c1)Cc1nc2ccccc2c(=O)[nH]1	–	5.86 µM (active)
CCCCn1c(SCC(=O)N2CCC(C(=O)OCC)CC2)nc2cc(S(N)(=O)=O)ccc21	–	13.1 µM (active)
COCC(=O)Nc1c(C(=O)N2CCCC2)oc2ccccc12	-7.27% (inactive)	–
CCCOc1ccc(NC(=O)C2OC3OC(C)(C)OC3C3OC(C)(C)OC23)cc1 (stereo unspecified)	–	10.4 µM (active)
CCO[C@@H]1OC(C(N)=O)=C[C@H](c2ccc(Br)cc2)[C@H]1CCCO	-4.59% (inactive)	–
O=C(CNC(=O)c1ccccc1Br)NNC(=O)c1cccs1	11.1% (inactive)	–
CCOC(=O)C1=C(CN2CCc3ccccc32)NC(=O)NC1c1ccc(Cl)cc1 (stereo unspecified)	–	2.08 µM (active)
COc1cc(F)c(C2=CC(=O)CC(C)(C)C2)cc1F	19.7% (inactive)	–
COc1ccc(C(=O)Nc2sc(C)c(C)c2CN2CCOCC2)cc1	48.4% (inactive)	–
Cc1ccsc1-c1cc(C(=O)O)c2c(ccc3ccccc32)n1	42.5% (inactive)	–
CCn1c(=O)c(C(=O)NCc2ccc3c(c2)OCO3)c(O)c2ccccc21	12.7% (inactive)	–
CC1Cc2cc(/C(O)=C3\C(=O)C(=O)N(Cc4cccnc4)C3c3ccccc3F)ccc2O1 (stereo unspecified)	-3.96% (inactive)	–

SMILES	activity change, negative = inhibition	Potency
COc1ccc(C(C(=O)NC2CCCC2)N(CCCO)C(=O)Cn2nnc(-c3ccc(C)o3)n2)cc1 (stereo unspecified)	–	3.7 µM (active)
O=C1C(=O)N(CCCN2CCOCC2)C(c2ccc([N+](=O)[O-])cc2)/C1=C(\O)c1ccc2c(c1)OCCO2 (stereo unspecified)	-23.5% (inactive)	–
O=C(CN1CCC(NC(=O)C2CC2)CC1)Nc1ccccc1[N+](=O)[O-]	–	0.738 µM (active)
Cc1ccc(CNC(=O)Cn2c(=O)c3sccc3n(Cc3cccc([N+](=O)[O-])c3)c2=O)cc1	–	8.28 µM (active)
CCOCCCN(C(=O)Cn1nnc(-c2ccc(OC)c(OC)c2)n1)C(CC)C(=O)NC1CCCC1 (stereo unspecified)	5.08% (inactive)	–
O=C(NC1CCN(Cc2ccccc2)CC1)c1cc(Br)c(Br)[nH]1	–	11.7 µM (active)
O=C(Nc1ccc2c(c1)CCC2)c1cccc(S(=O)(=O)N2CCN(c3ccc(F)cc3)CC2)c1	–	9.28 µM (active)
O=C(CSc1nc2ccccc2o1)N/N=C/c1ccccc1C(=O)O	195% (inactive)	–
COCCCNS(=O)(=O)c1cccc(S(=O)(=O)c2cccc(S(=O)(=O)NCCCOC)c2)c1	0% (inactive)	–
COc1ccc(C(=O)OCC(=O)Nc2ccc3[nH]c(=O)[nH]c3c2)c(OC)c1OC	7.27% (inactive)	–
Cc1cccc(-n2cc(CN3CCN(C(=O)c4ncn[nH]4)CC3)c(-c3cccc(F)c3)n2)c1	16.2% (inactive)	–
Cc1occc1-c1nnc(SCC(=O)NC2CCCCC2)o1	7.18% (inactive)	–
CCOC(=O)CNc1nc2ccccc2n2c(C)nnc12	-0.978% (inactive)	–
Cc1cccc(NC(=O)NC(=S)NC(=O)c2ccccc2)c1	111% (inactive)	–
O=C(CCl)Nc1ccc(Sc2ccc(NC(=O)CCl)cc2)cc1	–	1.85 µM (active)
Cc1ccc(Cl)cc1NC(=S)N(CCN(C)C)Cc1cccs1	42.5% (inactive)	–
Cc1ccc(Cn2c(C)c3cnn(CC(=O)NCc4ccccn4)c(=O)c3c2C)cc1	31.5% (inactive)	–
COc1ccc(NC2CCCN(C(=O)c3ccncc3)C2)cc1 (stereo unspecified)	8.58% (inactive)	–
